Compound activity from PubChem.
m5-HT2A agonist: activates the mouse 5-HT2A serotonin receptor; P35363; CHO-K1 mHTR2A beta-arrestin complementation, luminescence; percent of 30 µM serotonin response; activation, % at 7.6 µM; hit rate 0.66% among 360,000; AID 624169;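 active = activation above a run cutoff, the mean activation of all tested compounds plus 3 SD, cut at about 14% in these data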;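 note: 0% = plate median of compound wells and 100% = 30 µM serotonin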
Granule exo inh: blocks lytic granule exocytosis; TALL-104 LAMP-1 surface exposure, flow cytometry; cells stimulated with thapsigargin and PMA; hit rate 0.66% among 360,000; inhibition, % at 10 µM;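 active = inhibition above about 55%, limit read from the data; inconclusive = no clear call, values can overlap the other calls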
MEX-5 binding: C. elegans MEX-5 TCR-2 RNA binding activity | Q9XUB2 | MEX-5/FITC-TCR2 RNA binding, fluorescence polarization; stronger effect = lower value | activity score (negative = inhibition of binding), % at 10 µM | hit rate 0.38% among 300,000 | AID 1832;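 active = inhibition past about -25% in most replicates, and total fluorescence under double the plate's negative control median, limit read from the data; inconclusive = replicates evenly split on the limit, or fluorescence at least double controls; inactive = too little inhibition in most replicates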;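 note: 0% = DMSO and -100% = 5 µM competing unlabeled TCR2 RNA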
V-ATPase pH: yeast V-ATPase proton transport regulation by pHLuorin; hit rate 0.37% among 350,000; response, % at 10 µM; S. cerevisiae, pHLuorin cytosolic pH fluorescence; AID 504577; in the data active = response mostly above about 7.3%, no sharp cut-off; inactive = mostly below about 5.4%; note: actives read high
GASC-1 inh: blocks human GASC-1 demethylase activity. Q9H3R0. GST-JMJD2C(1-420) H3K9me3 demethylation, DELFIA europium. inhibition, % at 2.35 µM. hit rate 0.069% among 330,000. AID 2099;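 active = more than half of a compound's replicate wells show inhibition beyond 50%, single wells judged on their own value; inconclusive = some, but no more than half, of replicates pass 50% inhibition; inactive = no replicate passes 50% inhibition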;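 note: signal counts dimethyl H3K9 product captured on neutravidin plate; 0% = median of DMSO wells and 100% = 0.3 times that DMSO median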
VLA-4 inh: inhibition in a human VLA-4 binding assay; P13612; VLA-4 expressing cells, ligand binding flow cytometry; inhibition, % (about 7 µM as worked out from the volumes in the protocol); hit rate 0.2% among 330,000; AID 2557; in the data active = inhibition above about 50%
Active calls of the source: *; i = inactive; u = inconclusive; x = no result shown. In the library only some 2.2% were active in any assay of this set; here they are far more common.

SMILES | m5-HT2A agonist | Granule exo inh | MEX-5 binding | V-ATPase pH | GASC-1 inh | VLA-4 inh
O=C(/C=C/c1ccco1)NC(=S)NNC(=O)c1ccco1 | -1 | -5 | -26* | 4 | x | 2
COc1ccc(N(CC(=O)Nc2nccs2)S(=O)(=O)c2c(C)nn(C)c2C)cc1 | 2 | 2 | x | 14* | x | -13
CC(NCc1ccc(OCc2ccc(Cl)cc2)cc1)C(O)c1ccccc1 (centres undefined) | -7 | 67* | -1 | -3 | 0 | 3
CSc1cccc(CN2CCC(Oc3ccc(C(=O)N4CCCCC4)cc3)CC2)c1 | -9 | -9 | -2 | -5 | 20 | 16
C#C[C@]1(O)CC[C@H]2[C@@H]3CCC4=CC(=O)CC[C@@H]4[C@H]3CC[C@@]21C | 2 | 5 | 1 | 25* | 6 | 3
Oc1ccc(NC(=S)N=Nc2c(O)[nH]c3ccccc23)cc1 | -6 | 1 | -26* | -5 | -6 | 7
CC(C)C(=O)Nc1ccc(-c2nc3ncccc3o2)cc1 | 2 | -7 | 1 | -4 | -3 | 2
COc1cccc(NC(=O)c2ccc(NC(=O)C(C)(C)C)cc2)c1 | -2 | 2 | -1 | 1 | -5 | 16
COc1ccc(CNC(=O)CCS(=O)(=O)Cc2cccc(Cl)c2)c(OC)c1 | -1 | 0 | 1 | 14* | -9 | 2
COC(=O)CCCC1=CC2=CC(=O)C(C)(OC(=O)C3CCCC3)C(=O)C2=CO1 (centres undefined) | x | x | -27* | 1 | 26 | 17
Cc1ccccc1C(=O)Nc1ccnn1C1CCN(C2CCSCC2)CC1 | 0 | 1 | -13 | 0 | 1 | 0
CCNc1ccc(Br)cc(C(=O)/C=C/c2c(Cl)cccc2Cl)c1=O | -4 | 78* | -1 | 0 | -54 | -154
COc1ccc(/C=C/C(=O)c2c(C)cc(C)[nH]c2=O)c2ccccc12 | -3 | -6 | -28* | -2 | -5 | -6
Oc1c(C=C2N=c3ccccc3=N2)sc(=S)n1-c1ccc(F)cc1 | 7 | 2 | 0 | 1 | -8 | -38
CCc1ccc(S(=O)(=O)/N=C2\C=C(Nc3cccc(C(=O)O)c3)C(=O)c3ccccc32)cc1 | -5 | 23 | -14 | -1 | 15 | 5
CC(=O)NC(=S)Nc1ccc(NC(=S)NC(=O)/C=C/c2ccco2)cc1 | -2 | 0 | 0 | -3 | 9 | -5
COc1ccc(/C=C2\SC(=S)N(CCCC(=O)N3CCN(C)CC3)C2=O)cc1 | -3 | 63* | -2 | -2 | -18 | -1
CCOc1ccc(/C=C(\C#N)C(=O)c2c(C)[nH]c3ccccc23)cc1OC | -3 | -1 | -2 | 6 | -16 | 13
CC1(C)CC(=O)C2=C(C1)OC(N)=C(C#N)C2c1ccccc1[N+](=O)[O-] (centres undefined) | 0 | 2 | -80* | -1 | 1 | -4
Cc1ccc(CN(C)C(=O)CC2C(=O)NCCN2CC2CCCCC2)cc1 (centres undefined) | -6 | 0 | -48* | -3 | -6 | 2
CCCc1ccc(/C=C2\C(=O)c3ccccc3C(O)=C2C(=O)OCC)cc1 | x | x | 2 | x | 5 | i
O=C1c2cccc3cccc(c23)C(=O)C1(O)O | 2 | 71* | -59* | -4 | 1 | -5
C[C@H](CO)N1C[C@H](C)[C@@H](CN(C)C(=O)c2cnccn2)Oc2cc(C#CCC3CCCC3)ccc2S1(=O)=O | -4 | 4 | x | -3 | x | x
Nc1nc(N2CCN(C(c3ccccc3)c3ccccc3)CC2)n[nH]1 | 0 | -3 | 2 | -1 | 1 | 15
CCCCc1ccc(/C=C2\C(=O)ON=C2c2ccccc2)s1 | 1 | -2 | -33* | 2 | -2 | -3
SMILES | m5-HT2A agonist | Granule exo inh | MEX-5 binding | V-ATPase pH | GASC-1 inh | VLA-4 inh
COc1cc(C)c(NC(=O)c2cccc(S(=O)(=O)N3CCCC3)c2)cc1OC | 8 | -5 | x | -3 | 3 | 15
O=C(O)c1ccccc1NS(=O)(=O)c1cccc(-n2sc3ccccc3c2=O)c1 | 4 | 22 | -50* | -4 | -284 | 11
COc1ccc(OC)c(-c2csc(NC(=O)c3ccc(OCC4CCCO4)cc3)n2)c1 (centres undefined) | 0 | -3 | -3 | 3 | 4 | 2
CCc1ccc(OC(=O)Cc2ccc(OC)c(S(=O)(=O)N3CCOCC3)c2)cc1 | 1 | -3 | x | -3 | 7 | 23
CCOc1ccc(N(C)S(=O)(=O)c2csc(C(N)=O)c2)cc1 | 3 | 5 | 0 | 5 | -2 | 8
Cc1cccc(C)c1NS(=O)(=O)c1cc2c3c(c1)CC(=O)N3CCC2 | -3 | -12 | -5 | 7 | 54* | -6
Cc1ccc(NCCCn2cnc(C(=O)Nc3ccc(C)c(C)c3)n2)cc1C | 3 | 0 | x | 5 | x | x
COc1ccc(/C=N/Nc2cc(=O)n(C)c(=O)n2C)cc1OC | 2 | -2 | 0 | 1 | 52* | 12
COc1cccc2[nH]c3c(N4CCCCC4)ncnc3c12 | -4 | 69* | 2 | -1 | -12 | 4
CN(C)C(=O)c1c(NC(=O)c2ccccc2)sc2c1CCC2 | 4 | -11 | -1 | 1 | -6 | 0
CCN(CC)c1ccc(C=N/C(C#N)=C(\N)C#N)cc1 | 1 | 3 | -109* | -1 | 4 | i
CN(Cc1ccccc1)C(=O)c1[nH]cnc1C(=O)N[C@@H](Cc1ccccc1)C(=O)OCc1ccccc1 | 23* | 24 | 4 | 5 | 16 | 0
COc1ccc2nc(-c3ccccc3)cc(C(=O)OCC(=O)NC3CC3)c2c1 | -5 | 13 | x | 1 | x | x
CC[C@]12c3[nH]c4ccccc4c3CCN1C(=O)C(CC(=O)NCCN1CCOCC1)C[C@@H]2C(=O)N1CCN(C(=O)c2ccco2)CC1 (some centres undefined) | 1 | -2 | x | 2 | -5 | 38
Oc1c(Br)cc(Br)c(/C=N/n2c(-c3ccccc3)n[nH]c2=S)c1Br | -1 | 0 | -37* | 3 | 8 | 10
CCOc1ccc2c(c1)/C(=C(\C(Cl)=C(Cl)Cl)[N+](=O)[O-])N2 | 1 | -4 | -44* | 1 | -1 | -52
O=C(NNS(=O)(=O)c1ccc([N+](=O)[O-])cc1)c1ccccc1 | -1 | -7 | x | 1 | x | x
Cn1nc(C(C)(C)C)cc1NC(=O)C1(C)CCN1C(=O)CCc1ccccc1 (centres undefined) | 0 | 0 | x | x | x | x
CC(=O)Nc1ccc(/C=C/C(=O)c2ccc3c(c2)OCCO3)cc1 | 4 | 4 | -53* | 0 | 0 | 0
Cc1ccc(SCc2c(C(=O)N/N=C/c3ccccc3)nnn2-c2nonc2N)cc1 | -4 | 85* | -4 | 2 | -17 | 10
